Experimental data as given in PubChem BioAssay (NCI).
About 83,000 compounds went through this panel and 20% of them were active in at least one assay; those are over-represented in the sample as a whole.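 For each line, cells grew in 96-well plates with the test compound present at a single concentration for 48 hours.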 A number with no mark means an inactive call. Calls of active or inactive are those of the source. Rule for the calls: active = growth percent below 10; inactive = the rest.

System: SN12C renal
Assay: NCI-60 one-dose screen, 48 h (100 = growth as untreated, 0 = no growth, -100 = all killed)
Settings: 10 µM unless noted

| Compound | growth |
| --- | --- |
| COc1ccc2[nH]cc(-c3csc4nc(-c5ccccc5)cn34)c2c1 | 40.2% |
| COc1cc(Cn2cc3c(c2)-c2onc(CN4CCCC4)c2CC3)cc(OC)c1OC | 96.7% |
| COC(=O)/C=C/c1c(C2(C)NC(=O)c3ccccc3N2)c(=O)oc2ccc(Cl)cc12 (stereo not drawn) | 87.9% |
| Cc1ccc2c(c1)Oc1nc(N)c(C#N)c(N)c1C2Sc1ccc(F)cc1 (stereo not drawn) | -98.4% (active) |
| COc1ccc(Cn2cc3c(c2-c2cc(OC)c(OC)c(OC)c2)CCc2c(CN4CCCC4)noc2-3)cc1 | 36.6% |
| COc1ccc(Cn2cc3c(c2-c2cc(OC)c(OC)c(OC)c2)CCc2c(CN4CCOCC4)noc2-3)cc1 | 31.6% |
| CCNC(=O)N1CCc2cc(OC)c(OCCc3ccc(OC)cc3)cc2C1c1ccc([N+](=O)[O-])cc1C (stereo not drawn) | 44% |
| COc1ccc([C@@H]2[C@@H](O)C(=O)N2c2cc(OC)c(OC)c(OC)c2)cc1F | 28.7% |
| Cc1ccc(-c2nnc(SCc3ccc(O)c4ncccc34)n2-c2ccccc2)cc1 | 15.1% |
| COc1cc2oc(-c3cccc(C(=O)N[C@@H](CC(C)C)C(=O)OC(C)(C)C)c3)cc(=O)c2c(OC)c1OC | 57% |
| Cc1ccc(S(=O)(=O)N(CC[C@@H]2C[C@H]2c2cc3ccccc3o2)S(=O)(=O)c2ccc(C)cc2)cc1 | 94.6% |
| Brc1ccccc1/C=N/Nc1nc(N/N=C/c2ccccc2Br)nc(N2CCOCC2)n1 | 98.8% |
| CC1=NC2=NC(=O)/C(=C3/N=C(C)C=C(c4ccccc4)N3N)NN2C(c2ccccc2)=C1 | 100% |
| CN(C)CCN(C)c1ccc2ncc(C#Cc3cncc(C(=O)Nc4ccc(CN5CCN(C)CC5)c(C(F)(F)F)c4)c3)n2n1 | 36.1% |
| NC(N)=Nc1ccc(Oc2cccc(Nc3ccc(Br)c(C(F)(F)F)c3)c2)cn1 | -87.7% (active) |
| COc1cc(Cn2cc3c(c2)-c2onc(CN4CCOCC4)c2CC3)cc(OC)c1OC | 95.5% |
| Cc1cc(-c2ccc(Cl)cc2)n(Cc2nnc(SCC(=O)Nc3ccc(S(N)(=O)=O)cc3)n2-c2ccc([N+](=O)[O-])cc2)n1 | 82% |
| COc1ccc(C(=O)CSc2nc3c(c(Nc4ccc(S(N)(=O)=O)cc4)n2)CCCC3)cc1 | 89.9% |
| CCn1c(SCC(=O)Nc2cccc(C(=O)/C=C/c3cc(OC)c(OC)c(OC)c3)c2)nc2ccccc2c1=O | 37.6% |

| Compound | growth |
| --- | --- |
| Nc1ncc(-c2ccc(NS(=O)(=O)c3ccc(Cl)c(Cl)c3)cc2)[nH]1 | 90.9% |
| Cc1nn(-c2ccccc2)c2ncnc(N/N=C/c3ccccc3O)c12 | 8.87% (active) |
| COc1cc(-c2nnc(SCc3ccc(O)c4ncccc34)n2-c2ccccc2)cc(OC)c1OC | 8.79% (active) |
| Oc1ccc(CSc2nnc(-c3ccc(Cl)cc3)n2-c2ccccc2)c2cccnc12 | 33.2% |
| CCc1ccc(SC2c3ccc(N(CC)CC)cc3Oc3nc(N)c(C#N)c(N)c32)cc1 (stereo not drawn) | -32.9% (active) |
| CS(=O)(=O)Nc1cc(-c2ccc3ncc(C#N)c(NCc4ccccc4O)c3c2)cnc1Cl | 17.1% |
| NS(=O)(=O)c1ccc(Nc2cc(-c3ccccc3)nc(SCC(=O)c3ccccc3)n2)cc1 | 96% |
| c1ccc(C(c2nc3ncncc3[nH]2)N2CSc3nc4ccccc4n3C2)cc1 (stereo not drawn) | 98.8% |
| COCCNc1ccc2ncc(C#Cc3cncc(C(=O)Nc4ccc(CN5CCN(C)CC5)c(C(F)(F)F)c4)c3)n2n1 | -6.14% (active) |
| O=c1c2ccccc2nc(COc2ccccc2)n1NS(=O)(=O)c1ccc(Cl)cc1 | 76.6% |
| NC(N)=Nc1ccc(Oc2cccc(Nc3ccc(Cl)c(C(F)(F)F)c3)c2)cn1 | -84.4% (active) |
| O=C1CC(=O)N2CSCN(C(c3ccccc3)c3nc4ncncc4[nH]3)C2=N1 (stereo not drawn) | 103% |
| COc1cc(/C=N/NC(=O)c2cn(C3CC3)c3c(OC)c(N4CC5CCCNC5C4)c(F)cc3c2=O)ccc1O (stereo not drawn) | 23.8% |
| C[C@H](CCC(=O)NCc1ccc(C(=O)Nc2ccccc2N)cc1)[C@H]1CC[C@H]2[C@@H]3[C@@H](O)C[C@@H]4C[C@H](O)CC[C@]4(C)[C@H]3CC[C@]12C | 69.5% |
| N#Cc1cn(Cc2ccc(Cl)cc2Cl)c(C(=O)c2ccc(Br)cc2)c1N | 101% |
| CCNC(=O)N1CCc2cc(OC)c(OCCc3ccc(OC)nc3)cc2C1c1ccc(OC)cc1C (stereo not drawn) | 44.8% |
| C=CCn1c(-c2nc3ccc(C(=C(C#N)C#N)c4ccccc4)cc3[nH]2)cc2cc(Br)ccc21 | 69% |
| Cc1ccc(S(=O)(=O)NCCNc2nc(Nc3ccc(N4CCN(C)CC4)cc3)nc3ccsc23)cc1 | 97.4% |
| COc1cc2nc(Cl)nc(Nc3cccc(C4=Nc5c(N)nc(N)nc5NC(c5ccc(Cl)cc5)C4)c3)c2cc1OC (stereo not drawn) | 73.7% |
